# Data taken from PubChem BioAssay (NCATS).
# Values joined by “and” are separate entries in the source; they are usually repeats but may differ in a detail not shown here. Equal values may be shown once. A number with no mark means an inactive call. Inconclusive results are not listed. Where a call stands in place of a potency, no number is given. Some compounds were tested as several samples or in several runs, with calls that do not always agree. Active and inactive are the calls of the source. Unless noted, calls follow the shape of the dose curve; as a rule, active = well fitted curve in the direction sought with a large enough effect; inconclusive = small, poorly fitted or top-dose-only effect, or another doubt; inactive = no such curve, though single readings can be large; an effect the other way counts as inactive or inconclusive.
# Tests used:
# [1] = test system: C33A; assay: Primary qHTS to identify gynecologic anti-cancer compounds using libraries of approved drugs and bioactive compounds (AID 1345084); conditions: Gynecologic cancer cell panel viability, ATPlite luminescence, 48 h; series mostly up to 57.5 µM; also: nearly all actives have a fitted effect of over 55% in size
# Procedure, shortened: (§1)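 ATP-based viability (ATPlite), 1,000 cells/well, 16 h pre-incubation, 48 h compound at 37 C, 5% CO2, 15 min RT before read.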
# [2] = test system: CAOV3; assay: as above; conditions: Gynecologic cancer cell panel viability, ATPlite luminescence, 48 h; series mostly up to 57.5 µM
# Procedure, shortened: as §1
# [3] = test system: CASKI; assay: as above; conditions: Gynecologic cancer cell panel viability, ATPlite luminescence, 48 h; series mostly up to 57.5 µM
# Procedure, shortened: as §1
# [4] = test system: Es-2; assay: as above; conditions: Gynecologic cancer cell panel viability, ATPlite luminescence, 48 h; series mostly up to 57.5 µM
# Procedure, shortened: as §1
# [5] = test system: HeLa; assay: as above; conditions: Gynecologic cancer cell panel viability, ATPlite luminescence, 48 h; series mostly up to 57.5 µM
# Procedure, shortened: as §1
# [6] = test system: Hek293T; assay: as above; conditions: Gynecologic cancer cell panel viability, ATPlite luminescence, 48 h, control line for the selectivity index; series mostly up to 57.5 µM
# Procedure, shortened: as §1
# [7] = test system: JEG-3; assay: as above; conditions: Gynecologic cancer cell panel viability, ATPlite luminescence, 48 h; series mostly up to 57.5 µM
# Procedure, shortened: as §1
# [8] = test system: OV90; assay: as above; conditions: Gynecologic cancer cell panel viability, ATPlite luminescence, 48 h; series mostly up to 57.5 µM
# Procedure, shortened: as §1
# [9] = test system: PA-1; assay: as above; conditions: Gynecologic cancer cell panel viability, ATPlite luminescence, 48 h; series mostly up to 57.5 µM
# Procedure, shortened: as §1
# [10] = test system: SKOV3; assay: as above; conditions: Gynecologic cancer cell panel viability, ATPlite luminescence, 48 h; series mostly up to 57.5 µM
# Procedure, shortened: as §1
# [11] = test system: Tov-21-G; assay: as above; conditions: Gynecologic cancer cell panel viability, ATPlite luminescence, 48 h; series mostly up to 57.5 µM
# Procedure, shortened: as §1
# [12] = test system: Tov112D; assay: as above; conditions: Gynecologic cancer cell panel viability, ATPlite luminescence, 48 h; series mostly up to 57.5 µM
# Procedure, shortened: as §1
# [13] = Drug repurposing screens with cells derived from glioblastoma tumor samples (AID 1345199); conditions: GBM patient neurospheres viability, ATP luminescence, 48 h; also: nearly all actives have a fitted effect of over 40% in size; also: potency is read from the fitted curve at half-maximal effect
# Procedure, shortened: (§2)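 Primary testing used CD133+ neurospheres from four GBM patients, seven concentrations, 48 h exposure and ATP-based viability; confirmation added three slower-growing patient lines.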
# [14] = test system: astro; assay: as above; conditions: viability, ATP luminescence, 48 h; series mostly up to 45.9 µM
# Procedure, shortened: as §2
# [15] = molecular target: Nuclear receptor subfamily 1 group I member 2 (Rattus norvegicus) (UniProt Q9R1A7); assay: qHTS assay for small molecule activators of the rat pregnane X receptor (rPXR) signaling pathway (AID 651751; call rule not given here); conditions: rPXR reporter cells, luciferase (One-Glo), 24 h
# [16] = qHTS assay for small molecule activators of the human pregnane X receptor (PXR) signaling pathway (AID 720659; call rule not given here)
# [17] = at 45.9 µM (top of the series), tumour line B
# [18] = at 45.9 µM (top of the series), tumour line D
# [19] = at 46 µM (top of the series), tumour line A
# [20] = at 46.1 µM (top of the series), tumour line C
# Chain of Nuclear receptor subfamily 1 group I member 2 (Rattus norvegicus) (Q9R1A7 whole entry, looked up): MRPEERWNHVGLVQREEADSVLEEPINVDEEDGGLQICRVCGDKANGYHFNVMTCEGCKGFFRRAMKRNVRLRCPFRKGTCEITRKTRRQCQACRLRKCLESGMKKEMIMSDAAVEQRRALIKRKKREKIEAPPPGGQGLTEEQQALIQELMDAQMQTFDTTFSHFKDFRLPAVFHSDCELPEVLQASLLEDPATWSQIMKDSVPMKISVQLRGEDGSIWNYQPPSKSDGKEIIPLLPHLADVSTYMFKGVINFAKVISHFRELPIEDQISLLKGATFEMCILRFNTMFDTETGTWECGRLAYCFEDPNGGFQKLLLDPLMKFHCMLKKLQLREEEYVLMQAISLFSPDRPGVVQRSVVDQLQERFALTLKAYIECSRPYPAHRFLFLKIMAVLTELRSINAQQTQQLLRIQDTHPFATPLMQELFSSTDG
SMILES,Potency [1],Potency [2],Potency [3],Potency [4],Potency [5],Potency [6],Potency [7],Potency [8],Potency [9],Potency [10],Potency [11],Potency [12],"activity, negative = cell killing [13, 17]","activity, negative = cell killing [13, 18]","activity, negative = cell killing [13, 19] [%]","activity, negative = cell killing [13, 20] [%]",Potency [14],Potency ([13]; tumour line A),max response [15],outcome [16]
CCN1CCN(C(=O)N[C@@H](C(=O)N[C@@H]2C(=O)N3[C@@H]2SC(C)(C)[C@H]3C(=O)O)c2ccccc2)C(=O)C1=O,inactive,inactive,inactive,inactive,inactive,inactive,inactive,inactive,inactive,inactive,inactive,inactive,-6.11%,-1.23%,-24,3.83,inactive,,,
Nc1c(NC/C=C\COc2cc(CN3CCCCC3)ccn2)c(=O)c1=O,inactive,inactive,inactive,inactive,inactive,inactive,inactive,inactive,inactive,inactive,inactive,inactive,-4.69%,-28.9%,,3.18,inactive,,,
CC(=O)OC/C=C(C)/C=C/C=C(C)/C=C/C1=C(C)CCCC1(C)C,inactive,inactive,inactive,inactive,inactive,inactive,inactive,inactive,inactive,inactive,inactive,inactive,-7.14%,-23.4%,,-13.6,inactive,,,
O=C(O)[C@@H](O)[C@H](O)[C@H](O)[C@@H](O)C(=O)O,inactive,inactive,inactive,inactive,inactive,inactive,inactive,inactive,inactive,inactive,inactive,inactive,-15.2%,6.93%,,-6.4,inactive,,,
CN(CC1(C)CCCO1)S(=O)(=O)c1ccc(Cl)c(S(N)(=O)=O)c1 (stereo not drawn),inactive,inactive,inactive,inactive,inactive,inactive,inactive,inactive,inactive,inactive,inactive,inactive,-9.01%,-23.5%,,16.1,inactive,,,
COc1cc(C(=O)NC2CCCNC2)cc(OC)c1OC (stereo not drawn),inactive,inactive,inactive,inactive,inactive,inactive,inactive,inactive,inactive,inactive,inactive,inactive,-2.35%,-10.6%,,15.7,inactive,,,
CC(C)(C)C(O)/C=C/c1ccc2c(c1)OCO2 (stereo not drawn),inactive,inactive,inactive,inactive,inactive,inactive,inactive,inactive,inactive,inactive,inactive,inactive,-14.2%,-29.5%,,10.3,inactive,15.8 µM (active),,
CCc1cc(S(=O)(=O)O)c2cc(C(C)C)cccc1-2,inactive,inactive,inactive,inactive,inactive,inactive,inactive,inactive,inactive,inactive,inactive,inactive,-10.8%,-10.6%,,-1.11,inactive,,,
Nc1nnnn1-c1ccccc1,inactive,inactive,inactive,inactive,inactive,inactive,inactive,inactive,inactive,inactive,inactive,inactive,-11.1%,-15.7%,-29.5,12.1,inactive,,,
CC1(C)S[C@@H]2[C@H](NC(=O)C(c3ccccc3)S(=O)(=O)O)C(=O)N2[C@H]1C(=O)O (stereo partly drawn),inactive,inactive,inactive,inactive,inactive,inactive,inactive,inactive,inactive,inactive,inactive,inactive,-7.89%,-16.5%,,4.53,inactive,,,
CCOC(=O)c1ccc(OCCN2C[C@H](O)[C@@H](O)[C@H](O)[C@H]2CO)cc1,inactive,inactive,inactive,inactive,inactive,inactive,inactive,inactive,inactive,inactive,inactive,inactive,0.0726%,-4.04%,,1.63,inactive,,,
O=[N+]([O-])c1nccn1CO[C@@H](CO)[C@H](O)CO,inactive,inactive,inactive,inactive,inactive,inactive,inactive,inactive,inactive,inactive,inactive,inactive,-1.15%,-7.16%,,-8.18,inactive,,,
CCOC(=O)NNc1nncc2ccccc12,inactive,inactive,inactive,inactive,inactive,inactive,inactive,inactive,inactive,inactive,inactive,inactive,-5.14%,-7.16%,,-13.4,inactive,,,
CC(=O)N[C@@H](CCC(N)=O)C(=O)O,inactive,inactive,inactive,inactive,inactive,inactive,inactive,inactive,inactive,inactive,inactive,inactive,-17.6%,-7.79%,,-4.41,inactive,,,
Cc1ccc(/C=N/n2c(-c3ccccc3)csc2=S)cc1,inactive,inactive,inactive,inactive,inactive,inactive,inactive,inactive,inactive,inactive,inactive,inactive,-0.779%,-6.23%,,-16.1,inactive,17.8 µM (active),,
O=C(OCC1(COC(=O)c2cccnc2)CCCC(COC(=O)c2cccnc2)(COC(=O)c2cccnc2)C1O)c1cccnc1,inactive,inactive,inactive,inactive,inactive,inactive,inactive,inactive,inactive,inactive,inactive,inactive,-11.6%,-18.7%,,2.18,inactive,,,
CCOC(=O)[C@H](CCc1ccccc1)N[C@@H](C)C(=O)N(CC(=O)O)C1Cc2ccccc2C1,inactive,inactive,inactive,inactive,inactive,inactive,inactive,inactive,inactive,inactive,inactive,inactive,-1.19%,-9.08%,,19.3,inactive,,,
CN1C(=O)CC(C)(c2ccccc2)C1=O (stereo not drawn),inactive,inactive,inactive,inactive,inactive,inactive,inactive,inactive,inactive,inactive,inactive,inactive,-1.54%,0.352%,-33.9,-2.82,inactive,,,
OCc1cccnc1,inactive,inactive,inactive,inactive,inactive,inactive,inactive,inactive,inactive,inactive,inactive,inactive,-6.38%,-1.28%,-22,-5.89,inactive,,,
O=C1[C@@H]2[C@H]3CC[C@H](C3)[C@@H]2C(=O)N1CCCCN1CCN(c2ncccn2)CC1,inactive,inactive,inactive,inactive,inactive,inactive,inactive,inactive,inactive,inactive,inactive,inactive,-7.9%,,,-10.5,inactive,12.6 µM (active),,
CN(C(=O)C(Cl)Cl)c1ccc(OC(=O)c2ccco2)cc1,inactive,inactive,inactive,inactive,inactive,inactive,inactive,inactive,inactive,inactive,inactive,inactive,-5.88%,-16.9%,,-29.6,inactive,35.5 µM (active),,
O=C(Oc1ccccc1)c1ccccc1O,inactive,inactive,inactive,inactive,inactive,inactive,inactive,inactive,inactive,inactive,inactive,inactive,-4.53%,13.5%,-25.7,-8.91,inactive,,9.53% and -0.74%,inactive
CCCCCC1Nc2cc(C(F)(F)F)c(S(N)(=O)=O)cc2S(=O)(=O)N1 (stereo not drawn),inactive,inactive,inactive,inactive,inactive,inactive,inactive,inactive,inactive,inactive,inactive,inactive,-8.57%,-19.1%,,-6.63,inactive,,,
CN(C)C(=O)CNC(=O)Cc1ccccc1,inactive,inactive,inactive,inactive,inactive,inactive,inactive,inactive,inactive,inactive,inactive,inactive,-9.58%,-2.49%,-22.3,4.09,inactive,,,
O=C(NN1CCCC1)NS(=O)(=O)c1ccc(Cl)cc1,inactive,inactive,inactive,inactive,inactive,inactive,inactive,inactive,inactive,inactive,inactive,inactive,1.6%,-25.9%,,2.27,inactive,,,
O=C(O)c1ccccc1S,inactive,inactive,inactive,inactive,inactive,inactive,inactive,inactive,inactive,inactive,inactive,inactive,0.0031%,6.57%,,1.53,inactive,,,
CO/N=C(/C(=O)N[C@@H]1C(=O)N2C(C(=O)[O-])=C(C[n+]3ccn4ncccc43)CS[C@H]12)c1nsc(N)n1,inactive,inactive,inactive,inactive,inactive,inactive,inactive,inactive,inactive,inactive,inactive,inactive,-6.03% and -3.53%,-11.1% and -14%,,,inactive,8.91 µM (active),,
